In all, about 68,000 sequences were measured (“fluorescence intensity (a.u.)”: median about 9,100, highest 2% from about 16,000 on). Many of the other results were omitted from the sample, so the highest values are more common in it than they were.
target: OsWRKY34 (Oryza sativa, UniProt Q0JBA9 1-250); test: protein-binding microarray (RPBM); PBS, 2% BSA, 51.3 ng/ul salmon testes DNA, 50 uM zinc acetate, 200 nM TF, 25 C, 1 h; high values mean tight binding; conditions: protein: recombinant; tags: N-terminal polyhistidine and DsRed monomer fusion (pET32a); label: CyDye5-dUTP incorporated in the synthesized complementary strand; 3' TTTTT single-stranded linker to array surface; dsDNA, one strand shown
Sequence (Q0JBA9 entry or part of it): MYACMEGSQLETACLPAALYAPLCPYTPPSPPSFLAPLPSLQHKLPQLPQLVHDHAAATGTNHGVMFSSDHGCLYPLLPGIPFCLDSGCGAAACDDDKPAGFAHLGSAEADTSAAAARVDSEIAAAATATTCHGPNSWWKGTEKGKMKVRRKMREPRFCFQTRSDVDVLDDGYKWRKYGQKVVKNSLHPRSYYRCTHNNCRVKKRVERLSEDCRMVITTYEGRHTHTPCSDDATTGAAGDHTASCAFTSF
Outline: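 Binding signal here means per-feature fluorescence intensity in arbitrary units. The values were read on an Axon 4000B scanner after a custom Agilent array, double-stranded by primer extension with Cy5-dUTP, was incubated with 200 nM protein at 25 °C for 1 h in PBS with 2% BSA, salmon testes DNA and 50 µM zinc acetate, then washed. The proteins were transcription factors with an N-terminal polyhistidine tag and DsRed, expressed in E. coli BL21-CodonPlus and purified on Ni–NTA.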

| Sequence | binding signal |
| --- | --- |
| CTCTGTCCTATTGGAACATTTCTCTGAAGCAACACCATATCGGAGTCACCTAGTGCAG | 9340 fluorescence intensity (a.u.) |
| CGCCGTTGACTTTTTCTCATATGTTTGACCATTCATCTTACGGAGTCACCTAGTGCAG | 38900 fluorescence intensity (a.u.) |
| CGACGGGCGGGTGTGGGGATTCGCGGCCTTGAGGGTTCGTCGGAGTCACCTAGTGCAG | 9660 fluorescence intensity (a.u.) |
| ATGTTTGACTTTTTTTTAAAAAATTTATATTTTTTTAAATCGGAGTCACCTAGTGCAG | 8390 fluorescence intensity (a.u.) |
| CCTCATTTGCTTCTTCTTCTTCTTCCTCCTCTTTGTTTCACGGAGTCACCTAGTGCAG | 9120 fluorescence intensity (a.u.) |
| TTTTATAAATTCGAGCGTGTGCGGGTTTCGTTTTCTCACTCGGAGTCACCTAGTGCAG | 9840 fluorescence intensity (a.u.) |
| GAGGGGAGGAAGAAGAGGTGGGTGAGAATGACACGTGGGGCGGAGTCACCTAGTGCAG | 10600 fluorescence intensity (a.u.) |
| CGTTGACTTTTTCTCACATGTTTGACCATTCGTCTTATTCCGGAGTCACCTAGTGCAG | 31500 fluorescence intensity (a.u.) |
| GTGGGTTTCTAGCATCATAGGGGTATTGTAGTAACTTCCTCGGAGTCACCTAGTGCAG | 17400 fluorescence intensity (a.u.) |
| GAAAACCTAGGGTTAGGTTTGGTGGGGTTGGCAGCTTTCGCGGAGTCACCTAGTGCAG | 16400 fluorescence intensity (a.u.) |
| TGGGTGGTGTTGGTTTTGCATGGTAGACGCGGGGTCCGATCGGAGTCACCTAGTGCAG | 18400 fluorescence intensity (a.u.) |
| GTCTACATGAACCATTCCAAATGACTTTTATAGGATTTCACGGAGTCACCTAGTGCAG | 8340 fluorescence intensity (a.u.) |
| CTACCTCCATATTTTAATGTATGACGCCGTTGACTTTTTGCGGAGTCACCTAGTGCAG | 37500 fluorescence intensity (a.u.) |
| GATCGTTTCTATTCCTAATTCGTTTTCTTTATACTCCCTCCGGAGTCACCTAGTGCAG | 11100 fluorescence intensity (a.u.) |
| TGCCAGCACAAATCTCGAAGCACATCCAATGATCCAAGACCGGAGTCACCTAGTGCAG | 9540 fluorescence intensity (a.u.) |
| CAGCTATCGTTATTCTGAAGATCCACCAAGCACAATCTTACGGAGTCACCTAGTGCAG | 8280 fluorescence intensity (a.u.) |
| AGTCTTTTTTCATCACATTAACCTATTATACACACATAACCGGAGTCACCTAGTGCAG | 9110 fluorescence intensity (a.u.) |
| GGTCCATCACTCCAAGGTCAGTGCTTTTTTATTTACTCTACGGAGTCACCTAGTGCAG | 14600 fluorescence intensity (a.u.) |
| GTCATTTATTTTTACCAACGTTTGACTATTCGTCTTATTTCGGAGTCACCTAGTGCAG | 9430 fluorescence intensity (a.u.) |
| AGTACTACTACTACTACATACAGCTGCCTTTGCTTAGCTCCGGAGTCACCTAGTGCAG | 9580 fluorescence intensity (a.u.) |
| TACTGTCTGTCAACACACTTCATGATTTCTCATCAAATATCGGAGTCACCTAGTGCAG | 10400 fluorescence intensity (a.u.) |
| AGTTGAGGGATCCGTTGTATCTGGTTTTGCGGTTGAAGGACGGAGTCACCTAGTGCAG | 8570 fluorescence intensity (a.u.) |
| GCCTTTGTCGGTCATGTTCCCATCGCTTTAGTTCTTCTCACGGAGTCACCTAGTGCAG | 15000 fluorescence intensity (a.u.) |
| TTTGGTTACCGCATTTTTGTGTTCTTCTGTGCAGTTTAGCCGGAGTCACCTAGTGCAG | 8150 fluorescence intensity (a.u.) |
| CTGTGTTTTCTATTTTTCTCTGTTTTACATCTATCTTCTTCGGAGTCACCTAGTGCAG | 19100 fluorescence intensity (a.u.) |
| CCAGTGAATTACATTTTTGCCCGATCCCGTCGCGAACTCCCGGAGTCACCTAGTGCAG | 8750 fluorescence intensity (a.u.) |
| GGGCTTATTTTTTTTTTTTAACTTTGTTATGCTCTAGAAACGGAGTCACCTAGTGCAG | 20100 fluorescence intensity (a.u.) |

| Sequence | binding signal |
| --- | --- |
| CAACGAGGAGCGATGCATATCTAGCAGTTTTGTTTTTCATCGGAGTCACCTAGTGCAG | 8420 fluorescence intensity (a.u.) |
| CGGCGCGCCGTGATTGTGCCTGATTGGGGTGGGGTTGGGGCGGAGTCACCTAGTGCAG | 25300 fluorescence intensity (a.u.) |
| GTCAAATTTCTGTGCTCCATAAGATCTCTTCTCTTTTTTTCGGAGTCACCTAGTGCAG | 16700 fluorescence intensity (a.u.) |
| TCTCCCTCAGTTACTGCCTTGCTCCCCAACCCCAGGAGCACGGAGTCACCTAGTGCAG | 9230 fluorescence intensity (a.u.) |
| GTAGTTTTGTGAAATTTACTTTTTTTTTTTTTTTTGATAACGGAGTCACCTAGTGCAG | 9770 fluorescence intensity (a.u.) |
| TTCATCTCACGTACTGTTCTTTTGCCTCTCGCTAGCTCGTCGGAGTCACCTAGTGCAG | 9220 fluorescence intensity (a.u.) |
| CTTTCCTTTCTTTGTTTTTTATCTTTGTTTTCTTTCTTCCCGGAGTCACCTAGTGCAG | 11800 fluorescence intensity (a.u.) |
| TATTGGTTTTTGTTTCTGGTGCCACGTCTGCGGCCAAAAACGGAGTCACCTAGTGCAG | 9220 fluorescence intensity (a.u.) |
| CTCGTCTGTTTTGTTTTCCCCTCCGACTCCGACTCCGATCCGGAGTCACCTAGTGCAG | 8180 fluorescence intensity (a.u.) |
| CTCTCGCCCTTCGCGCTGACCTCCTCACAGCTGCTCTCGCCGGAGTCACCTAGTGCAG | 8440 fluorescence intensity (a.u.) |
| CACCGGTTCTTCGCCTTCGTCACCGTCGCCGGCGGCGCCACGGAGTCACCTAGTGCAG | 8450 fluorescence intensity (a.u.) |
| GATTCCTTCCTTTTGTTTTTGGGCCGAATTCTCCTTCTTTCGGAGTCACCTAGTGCAG | 13000 fluorescence intensity (a.u.) |
| TTTTTTCTCACATGTTTGACCATTCGTCTTATTCAAAAAACGGAGTCACCTAGTGCAG | 8550 fluorescence intensity (a.u.) |
| CTGTTGACTTTTTCTTATATGTTTGACCATTCGTCTTATTCGGAGTCACCTAGTGCAG | 24600 fluorescence intensity (a.u.) |
| CGACTTGTTGCCTCAAACAATTCCTGGTTATAAAACACCACGGAGTCACCTAGTGCAG | 35500 fluorescence intensity (a.u.) |
| GGGTTTTGGAGTGGTGGTGGTGGAGGATTGGAGTTGGGGTCGGAGTCACCTAGTGCAG | 11600 fluorescence intensity (a.u.) |
| TAGTTGTTGTTGTTGTTATTTGTTAATTGGGCCTTGTTCACGGAGTCACCTAGTGCAG | 12300 fluorescence intensity (a.u.) |
| GGGGAGGCGGGTGGGGTTGAGGAGGTCGGTGGCCTCGGCGCGGAGTCACCTAGTGCAG | 12300 fluorescence intensity (a.u.) |
| ATGTGTGACTTGTCTTTTTAATTTTTTTTTTAATTTTTTTCGGAGTCACCTAGTGCAG | 9610 fluorescence intensity (a.u.) |
| TGCCTCTGTTACCACACTCTCACCTTGCTTAATAAATGCTCGGAGTCACCTAGTGCAG | 9800 fluorescence intensity (a.u.) |
| ACTCTCTTCCTCACGACGCACCACGGGCTAGCCACTCCTACGGAGTCACCTAGTGCAG | 8340 fluorescence intensity (a.u.) |
| TAATATTTCTTGCGGTGGGTTGGATTGATATCGATTGTTTCGGAGTCACCTAGTGCAG | 17600 fluorescence intensity (a.u.) |
| ATAAGACGAACGGTTAAAAATGTGCCAAAAAGTCAACGGCCGGAGTCACCTAGTGCAG | 9640 fluorescence intensity (a.u.) |
| ATCAATTTATCACCCGCTGACTCATCTTTATTGTATCTGCCGGAGTCACCTAGTGCAG | 8420 fluorescence intensity (a.u.) |
| CGATCGGAGGAGGAGGCGGCGGGGAGGGAGGAGGAGGATGCGGAGTCACCTAGTGCAG | 10800 fluorescence intensity (a.u.) |
| TGTGTTGCTCTCTCTTCACTTGGTTGGCGGCGGCGCTGCGCGGAGTCACCTAGTGCAG | 8060 fluorescence intensity (a.u.) |
| TTTTTCTCGGTAATTTTGTGATTGGTCTACTCCTACAAAACGGAGTCACCTAGTGCAG | 8290 fluorescence intensity (a.u.) |

Source: article PMC7819943, “Rice protein-binding microarrays: a tool to detect cis-acting elements near promoter regions in rice”
